Assay results as given in PubChem BioAssay.
Calls of active or inactive are those of the source.

How the values were obtained:
[1] = binders of probe aFSTL3 on microarray, primary screen, stem cell growth factor project, biochemical, small-molecule microarray, fluorescence 635/667 (AID 1064); conditions: higher = more signal;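 note: measures binding of the biotinylated anti-FSTL3 antibody to printed compounds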
[2] = binders from COS7 lysate, DM2A8 probe, primary screen, torsin A project, cell lysate, small-molecule microarray, fluorescence 635/667 (AID 1065); conditions: higher = more signal, COS7 lysate expressing mutant human TOR1A
[3] = binders of probe aFGF2 on microarray, primary screen, stem cell growth factor project, biochemical, small-molecule microarray, fluorescence 635/667 (AID 1067); conditions: higher = more signal;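 note: measures binding of biotinylated aFGF2 protein to printed compounds on slides; z-score merges feature fluorescence and signal-to-noise across triplicate slides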
[4] = binders of probe aFGF10 on microarray, primary screen, stem cell growth factor project, biochemical, small-molecule microarray, fluorescence 635/667 (AID 1071); conditions: higher = more signal;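 note: score merges 667 nm spot intensity and signal to noise from triplicate slides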
[5] = target: Neurogenic locus notch homolog protein 2 (Homo sapiens) (UniProt Q04721); assay: Notch2 binders on small-molecule microarrays, primary screen, biochemical, small-molecule microarray, 635 nm fluorescence, stem cell growth factors (AID 1073); conditions: Notch2 binding, higher = more signal
[6] = target: Pro-neuregulin-1, membrane-bound isoform (Homo sapiens) (UniProt Q02297); assay: NRG1 binders on small-molecule microarrays, primary screen, psychiatric disease protein project, biochemical, small-molecule microarray, fluorescence 635/667 (AID 1075); conditions: NRG1 binding, 635 nm fluorescence, higher = more signal;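 note: score combines 667 nm spot fluorescence with signal to noise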
[7] = test system: Neuregulin-1 EGF-like domain; assay: binders of neuregulin-1 EGF-like domain, primary screen, biochemical, small-molecule microarray, 635 nm fluorescence (AID 1081); conditions: small-molecule microarray binding, higher = more signal;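 note: binding of the protein to compounds printed on small-molecule microarray slides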
[8] = FRG1 promoter luciferase signal modulators, primary screen, FRG1 inhibition for FSHD, cell-based, C2C12 myotubes, firefly/Renilla luciferase, luminescence (AID 1084); conditions: higher = more signal, called active from +8 up or from −8 down
[9] = binders of probe aFST on microarray, primary screen, stem cell growth factor project, biochemical, small-molecule microarray, fluorescence 635/667 (AID 1086); conditions: higher = more signal;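 note: score merges 667 nm fluorescence with signal-to-noise of each printed compound spot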
[10] = binders of probe aHhip on microarray, primary screen, stem cell growth factor project, biochemical, small-molecule microarray, fluorescence 635/667 (AID 1087); conditions: higher = more signal;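 note: score merges spot fluorescence at 667nm with spot signal to noise ratio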

Sequence of Neurogenic locus notch homolog protein 2 (Homo sapiens) (Q04721 whole entry, looked up, canonical isoform): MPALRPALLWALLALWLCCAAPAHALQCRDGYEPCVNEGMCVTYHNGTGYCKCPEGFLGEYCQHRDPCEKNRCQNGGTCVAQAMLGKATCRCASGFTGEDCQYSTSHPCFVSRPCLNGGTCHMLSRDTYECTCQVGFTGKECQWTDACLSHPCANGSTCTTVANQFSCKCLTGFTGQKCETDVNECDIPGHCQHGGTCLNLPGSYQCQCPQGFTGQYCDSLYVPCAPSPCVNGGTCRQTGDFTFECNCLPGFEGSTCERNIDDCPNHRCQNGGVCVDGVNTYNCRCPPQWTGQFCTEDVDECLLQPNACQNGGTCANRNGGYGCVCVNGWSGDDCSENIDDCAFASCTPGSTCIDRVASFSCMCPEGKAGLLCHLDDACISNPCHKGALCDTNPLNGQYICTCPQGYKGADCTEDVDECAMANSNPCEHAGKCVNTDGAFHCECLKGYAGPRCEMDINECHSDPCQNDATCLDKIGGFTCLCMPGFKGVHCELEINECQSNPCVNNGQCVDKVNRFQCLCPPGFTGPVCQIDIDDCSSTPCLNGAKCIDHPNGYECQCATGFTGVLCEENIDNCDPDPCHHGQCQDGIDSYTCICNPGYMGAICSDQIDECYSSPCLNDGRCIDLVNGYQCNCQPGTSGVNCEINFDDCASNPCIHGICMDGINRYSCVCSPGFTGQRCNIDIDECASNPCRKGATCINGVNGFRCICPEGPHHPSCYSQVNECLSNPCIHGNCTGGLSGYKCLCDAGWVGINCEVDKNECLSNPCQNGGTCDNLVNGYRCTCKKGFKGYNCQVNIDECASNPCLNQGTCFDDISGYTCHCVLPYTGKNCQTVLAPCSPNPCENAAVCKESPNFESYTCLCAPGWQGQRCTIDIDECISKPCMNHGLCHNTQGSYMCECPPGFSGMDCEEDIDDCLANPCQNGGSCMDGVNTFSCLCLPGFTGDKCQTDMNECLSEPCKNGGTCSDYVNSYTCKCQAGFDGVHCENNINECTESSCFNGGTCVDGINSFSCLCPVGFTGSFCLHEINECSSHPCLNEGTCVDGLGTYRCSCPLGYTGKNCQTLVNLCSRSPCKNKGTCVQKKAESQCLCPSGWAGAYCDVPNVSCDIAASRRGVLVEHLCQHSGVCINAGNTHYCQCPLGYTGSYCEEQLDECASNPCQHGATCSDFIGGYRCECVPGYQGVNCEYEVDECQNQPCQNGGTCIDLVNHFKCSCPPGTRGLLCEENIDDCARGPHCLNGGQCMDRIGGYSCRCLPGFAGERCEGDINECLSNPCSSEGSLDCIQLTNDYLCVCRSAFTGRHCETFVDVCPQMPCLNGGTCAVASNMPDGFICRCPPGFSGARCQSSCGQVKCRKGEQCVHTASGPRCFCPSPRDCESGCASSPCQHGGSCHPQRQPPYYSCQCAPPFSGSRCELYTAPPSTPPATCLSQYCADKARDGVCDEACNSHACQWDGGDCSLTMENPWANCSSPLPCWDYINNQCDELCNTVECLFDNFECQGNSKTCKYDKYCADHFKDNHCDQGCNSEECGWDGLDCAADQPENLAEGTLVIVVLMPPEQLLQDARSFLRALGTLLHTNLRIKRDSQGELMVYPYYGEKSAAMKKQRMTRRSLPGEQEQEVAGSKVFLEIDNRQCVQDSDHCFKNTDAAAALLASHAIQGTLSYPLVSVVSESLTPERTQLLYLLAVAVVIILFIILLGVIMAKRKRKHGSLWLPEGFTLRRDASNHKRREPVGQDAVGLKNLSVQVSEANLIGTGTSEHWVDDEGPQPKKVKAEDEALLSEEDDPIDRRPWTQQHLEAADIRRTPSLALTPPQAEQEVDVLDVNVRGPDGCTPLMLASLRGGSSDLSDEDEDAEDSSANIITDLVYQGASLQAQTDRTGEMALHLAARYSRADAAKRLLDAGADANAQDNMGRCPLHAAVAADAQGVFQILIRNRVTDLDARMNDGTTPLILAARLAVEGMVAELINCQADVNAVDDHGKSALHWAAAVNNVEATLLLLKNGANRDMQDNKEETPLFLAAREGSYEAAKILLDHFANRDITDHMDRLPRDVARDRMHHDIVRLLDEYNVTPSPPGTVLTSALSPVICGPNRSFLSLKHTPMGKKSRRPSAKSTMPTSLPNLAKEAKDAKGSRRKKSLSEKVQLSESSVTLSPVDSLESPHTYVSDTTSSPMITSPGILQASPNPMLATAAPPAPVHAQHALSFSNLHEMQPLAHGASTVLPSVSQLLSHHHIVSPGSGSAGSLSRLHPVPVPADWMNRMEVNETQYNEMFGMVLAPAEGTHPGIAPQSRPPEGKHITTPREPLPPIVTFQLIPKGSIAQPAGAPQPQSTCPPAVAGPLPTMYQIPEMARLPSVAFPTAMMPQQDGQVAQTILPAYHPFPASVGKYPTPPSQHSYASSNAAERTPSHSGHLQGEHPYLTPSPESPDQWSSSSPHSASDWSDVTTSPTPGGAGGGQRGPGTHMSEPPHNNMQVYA
Sequence of Pro-neuregulin-1, membrane-bound isoform (Homo sapiens) (Q02297 whole entry, looked up, the tested form may be a part, canonical isoform): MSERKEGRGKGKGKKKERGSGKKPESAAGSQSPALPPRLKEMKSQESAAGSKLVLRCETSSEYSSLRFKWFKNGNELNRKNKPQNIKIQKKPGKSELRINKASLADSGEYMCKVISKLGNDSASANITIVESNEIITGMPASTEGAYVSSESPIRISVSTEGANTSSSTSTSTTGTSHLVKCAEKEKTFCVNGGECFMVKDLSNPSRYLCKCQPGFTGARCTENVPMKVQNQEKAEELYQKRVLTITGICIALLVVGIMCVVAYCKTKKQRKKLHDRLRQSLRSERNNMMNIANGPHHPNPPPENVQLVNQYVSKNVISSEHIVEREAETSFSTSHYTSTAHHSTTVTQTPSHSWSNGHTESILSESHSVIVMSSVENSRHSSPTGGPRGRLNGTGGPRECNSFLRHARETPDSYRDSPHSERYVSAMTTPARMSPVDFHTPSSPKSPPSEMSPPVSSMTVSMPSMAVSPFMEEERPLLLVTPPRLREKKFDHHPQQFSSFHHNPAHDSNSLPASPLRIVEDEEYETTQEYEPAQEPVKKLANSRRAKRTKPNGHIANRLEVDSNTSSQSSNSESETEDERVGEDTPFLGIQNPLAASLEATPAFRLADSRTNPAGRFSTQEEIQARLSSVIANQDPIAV

SMILES	composite z-score [1]	composite z-score [2]	composite z-score [3]	composite z-score [4]	composite z-score [5]	composite z-score [6]	composite z-score [7]	z-score [8]	composite z-score [9]	composite z-score [10]
C=CCC(OC(C)=O)[C@@H]1[C@@H](N(Cc2ccc(-c3cccc(C(F)(F)F)c3)o2)C(=O)c2ccc(C)cc2)c2cc(OCCCO)ccc2N1C(=O)Cc1ccc2ccccc2c1 (stereo not given in full)	0.0498	-0.752	-0.102	0.205	-0.564	-0.326	-0.513	-0.201 (inactive)	0.0714	-0.134
CCOC(=O)C1=CC[C@@H](c2ccccc2)N(S(=O)(=O)c2ccc(C)cc2)[C@H]1c1ccccc1C	0.158	-0.0515	-0.0895	0.49	1.47	0.393	0.714	-3.47 (inactive)	0.789	0.115
O=C(c1ccccc1)N1C(=O)[C@@]2(Cc3ccccc31)N=C(c1ccc(OCCCO)cc1)O[C@H]2c1ccccc1	0.77	0.686	0.15	0.663	1.17	1.57	1.39	-2.91 (inactive)	1.01	0.364
COC(=O)C(CC#Cc1ccc2c(c1)[C@]1(C(=O)N2)[C@H](C(=O)Nc2nc3ccccc3s2)[C@H]2C(=O)O[C@H](c3ccccc3)[C@H](c3ccccc3)N2[C@@H]1c1ccc(O)cc1)C(=O)OC	-0.485	0.919	0.0495	0.621	1.33	1.37	1.36	1.28 (inactive)	0.688	-0.0618
C=CCOC(=O)[C@@H]1[C@H]2C(=O)O[C@H](c3ccccc3)[C@H](c3ccccc3)N2[C@H](c2ccc(OCCOC(=O)[C@H]3C[C@H]4C(=O)N5CCC[C@H]5C(=O)N4[C@H]3c3ccc(O)cc3)cc2)[C@@]12C(=O)Nc1ccc(I)cc12	-0.493	0.942	-0.0958	0.59	0.929	0.782	1.24	-0.627 (inactive)	-0.0364	-0.34
CN1C(=O)C2C=CC(C(O)c3ccccc3)N(N(c3ccccc3)c3ccccc3)C2C1=O (stereo not given)	-0.034	0.287	0.0561	0.332	0.924	0.647	0.553	0.815 (inactive)	0.474	0.245
COc1cc2c(cc1OC)CN(C(=O)[C@H]1[C@@H]3C(=O)O[C@@H](c4ccccc4)[C@@H](c4ccccc4)N3[C@@H](c3ccc(O)cc3)[C@]13C(=O)Nc1ccc(C#CCCO)cc13)CC2	0.0257	0.322	-0.0659	0.519	0.0774	1.63	1.28	-0.845 (inactive)	-0.0227	-0.125
C=CCOC(=O)[C@H]1[C@@H]2C(=O)O[C@@H](c3ccccc3)[C@@H](c3ccccc3)N2[C@@H](c2ccc(OCCOC(=O)[C@@H]3C[C@@H]4C(=O)N[C@@H](CC(C)C)C(=O)N4[C@@H]3c3ccc(O)cc3)cc2)[C@]12C(=O)Nc1ccccc12	-0.254	0.479	0.0056	0.649	0.85	1.02	1.2	0.631 (inactive)	0.0922	0.0201
CCOC(=O)C[C@H]1[C@H](OC(=O)c2ccc(C(=O)c3ccccc3)cc2)[C@@H](NC(=O)c2ccccc2)c2cc(OCCCO)ccc2N1C(=O)c1ccc2ccccc2n1	-0.416	0.0991	-0.0206	0.234	1.27	0.682	0.417	-0.266 (inactive)	0.314	0.107
CO[C@H]1O[C@H](CO)[C@@H](OC(=O)Nc2ccc(C(F)(F)F)cc2)[C@H](OC(=O)Nc2ccc3c(c2)OCO3)[C@@H]1OC(=O)Nc1ccc2c(c1)OCO2	-0.139	1.62	0.0666	1.22	1.51	1.76	1.29	3.93 (inactive)	-0.0167	0.124
Cc1ccc(S[C@]2(C(=O)O)CC(=O)N(C(C)C)[C@@H]2c2ccc(CO)cc2I)cc1	1.83	1.16	0.0477	-0.0395	0.175	1.89	1.16	-0.974 (inactive)	1.33	-0.148
CCCC[C@@H]1C[C@H]1[C@@H](NC(=O)c1ccco1)c1ccc(-c2ccccc2)cc1	-0.207	-0.194	-0.176	0.203	0.571	-0.343	1.02	1.85 (inactive)	0.425	0.0922
C=C(C)[C@@H]1CC=C(C(O)C2C=CC3C(=O)N(C)C(=O)C3N2Nc2ccccc2)CC1 (stereo not given in full)	0.301	0.122	-0.0216	0.394	1.27	0.624	0.928	0.283 (inactive)	0.577	0.176
NC(=O)[C@@H]1[C@H]2C(=O)O[C@H](c3ccccc3)[C@H](c3ccccc3)N2[C@H](c2ccc(O)cc2)[C@@]12C(=O)Nc1ccccc12	0.241	-0.933	-0.179	0.0547	-0.985	2.01	0.476	0.308 (inactive)	-0.114	-0.314
CC(C)N1C(=O)[C@@]2(Cc3ccccc31)c1ccccc1C(=O)N(Cc1ccccc1Cl)[C@H]2c1ccc(CO)cc1	-0.0423	-0.149	-0.177	-0.272	-0.791	-0.371	0.0118	-0.426 (inactive)	-0.377	-0.319
O=C1OCCC/C=C\[C@H]2OC34C=CCN(Cc5ccccc5)C(=O)[C@H]3N(CCCO)C(=O)[C@@H]4C12 (stereo not given in full)	0.985	2.29	-0.145	-0.458	-1.15	0.822	0.703	0.308 (inactive)	-0.572	-0.0994
CCCC[C@@H]1C[C@H]1[C@@H](NC(=O)C(C)(C)C)c1ccc(C(F)(F)F)cc1	1.54	0.466	-0.0785	-0.38	-1.36	0.669	0.55	-0.571 (inactive)	-0.347	0.235
O=C1NC(=O)C2C1C=CC(C(O)c1cc(C(F)(F)F)cc(C(F)(F)F)c1)N2Nc1ccccn1 (stereo not given)	-0.119	0.134	-0.0524	0.121	0.312	0.969	1.03	0.589 (inactive)	0.138	-0.0726
COc1ccc(CCNC(=O)[C@@]2(Sc3ccc(C)cc3)CC(=O)N(C3Cc4ccccc4C3)[C@@H]2c2ccc(CO)cc2I)cc1	0.538	0.0778	-0.0558	-0.183	-0.813	1.54	0.948	-0.518 (inactive)	0.0627	0.0854
COCCOC(=O)N1C(=O)[C@@]2(c3cc(C#CCNC(N)=O)ccc31)[C@H](C(=O)N1CCN(c3ncccn3)CC1)[C@H]1C(=O)O[C@H](c3ccccc3)[C@H](c3ccccc3)N1[C@@H]2c1ccc(OCCO)cc1	0.0392	0.382	0.0465	0.719	0.795	0.821	0.87	0.0006 (inactive)	0.601	0.0939
COc1cc(Br)cc(C(O)C2C=CC3C(=O)N(C)C(=O)C3N2N2CCCCC2)c1OC (stereo not given)	0.0974	-1.02	-0.053	-0.207	0.224	0.818	1.31	0.876 (inactive)	0.347	0.0677
CN(C)CCCC[C@@H]1NC(=O)[C@H]2C[C@@H](C(=O)NCCCCCCN)[C@@H](c3ccc(O)cc3)N2C1=O	1.89	1.03	0.128	0.935	1.37	1.79	1.1	0.511 (inactive)	1.52	1.09
COc1ccc([Si](C)(C)[C@@H]2[C@@H](CCO)O[C@]3(C(=O)N(Cc4ccc(N(C=O)c5ccccc5)cc4)c4ccccc43)[C@H]2C)cc1	0.235	0.0422	-0.0332	0.255	0.719	0.508	0.565	-3.73 (inactive)	0.643	-0.0994
COc1cc(NN2C(C(O)c3ccco3)C=CC3C(=O)N(c4ccccc4)C(=O)C32)cc(OC)c1OC (stereo not given)	-0.178	-0.218	-0.116	0.127	0.723	1.18	1.21	0.889 (inactive)	0.162	-0.0215
C=CCNC(=O)[C@H]1[C@@H]2C(=O)O[C@@H](c3ccccc3)[C@@H](c3ccccc3)N2[C@@H](c2ccccc2OCCO)[C@]12C(=O)Nc1ccc(C#CCCO)cc12	0.103	-0.773	0.882	-0.0077	0.119	0.82	0.537	-5.02 (inactive)	-0.155	0.142
COC(=O)[C@@]1(Cc2ccc(F)cc2)[C@H]2c3cc(C(=O)N(C)C)n(Cc4ccc(Cl)c(C(F)(F)F)c4)c3C[C@H]2CN1C(=O)c1ccccc1	1.15	1.65	-0.0355	0.215	1.74	1.83	1.31	1.3 (inactive)	1.71	-0.0296
C=CCC(OC(C)=O)[C@@H]1[C@@H](N(Cc2ccc(-c3ccccc3)cc2)C(=O)Cc2ccc(OC)cc2)c2cc(OCCCO)ccc2N1C(=O)Cc1ccc2ccccc2c1 (stereo not given in full)	-0.214	0.735	-0.0891	0.0163	-0.299	-0.32	-0.504	-0.952 (inactive)	0.0346	-0.144
